Reference: PubChem BioAssay AID1159580 (chemical genetic matrix, 2015)
Among all 5,500 compounds or so, about 2,000 (36%) were called active. About 18% were inconclusive and are not listed. Cut-off read from the data, not from the text of the source: active = normalized growth mostly below about 0.91 (no sharp cut-off); inconclusive = no clear call, values can overlap the other calls; inactive = mostly above about 0.92. Some of the results follow.

Assay: chemical genetic growth profiling, strain panel (AID 1159580);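 note: tested at 20 µM; growth read once vehicle control cultures reached saturation at 30 °C; 1 = growth at the plate median or of vehicle wells; lower values mean less growth of the strain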
Conditions: growth OD
[1] = S. cerevisiae deletion strains, locus YHR030C, strain SLT2, stronger effect = lower value

Measured: normalized growth

CC(C)CC1NC(=O)NC1=O (configuration not stated)
inactive: S. cerevisiae deletion strains, locus YAL013W, strain DEP1, stronger effect = lower value 1.02 | S. cerevisiae deletion strains, locus YBR229C, strain ROT2, stronger effect = lower value 1.01 | S. cerevisiae deletion strains, locus YDL101C, strain DUN1, stronger effect = lower value 1 | S. cerevisiae deletion strains, locus YDL134C, strain PPH21, stronger effect = lower value 1.05 | S. cerevisiae deletion strains, locus YDR150W, strain NUM1, stronger effect = lower value 1.01 | S. cerevisiae deletion strains, locus YEL061C, strain CIN8, stronger effect = lower value 1.02 | S. cerevisiae deletion strains, locus YGR078C, strain PAC10, stronger effect = lower value 1.01 | S. cerevisiae deletion strains, locus YGR229C, strain SMI1, stronger effect = lower value 1.01 | [1] 1.04 | S. cerevisiae deletion strains, locus YHR087W, strain rtc3, stronger effect = lower value 1.02 | S. cerevisiae deletion strains, locus YJR043C, strain POL32, stronger effect = lower value 1.01 | S. cerevisiae deletion strains, locus YJR075W, strain HOC1, stronger effect = lower value 1.02 | S. cerevisiae deletion strains, locus YLR039C, strain RIC1, stronger effect = lower value 1 | S. cerevisiae deletion strains, locus YLR058C, strain SHM2 (second series), stronger effect = lower value 0.998 | S. cerevisiae deletion strains, locus YLR085C, strain ARP6, stronger effect = lower value 1.07 | S. cerevisiae deletion strains, locus YLR262C, strain YPT6, stronger effect = lower value 1 | S. cerevisiae deletion strains, locus YML094W, strain GIM5, stronger effect = lower value 1.03 | S. cerevisiae deletion strains, locus YMR219W, strain ESC1, stronger effect = lower value 1.01 | S. cerevisiae deletion strains, locus YMR263W, strain SAP30, stronger effect = lower value 1.01 | S. cerevisiae deletion strains, locus YMR307W, strain GAS1, stronger effect = lower value 1.02 | S. cerevisiae deletion strains, locus YNL153C, strain GIM3, stronger effect = lower value 1.01 | S. cerevisiae deletion strains, locus YNL298W, strain CLA4 (second series), stronger effect = lower value 0.984 | S. cerevisiae deletion strains, locus YNL322C, strain KRE1, stronger effect = lower value 1.02 | S. cerevisiae deletion strains, locus YNR030W, strain Alg12, stronger effect = lower value 1.02 | S. cerevisiae deletion strains, locus YPL055C, strain LGE1, stronger effect = lower value 1.07 | S. cerevisiae deletion strains, locus YPL241C, strain CIN2, stronger effect = lower value 1.02 | S. cerevisiae deletion strains, locus YPR135W, strain CTF4, stronger effect = lower value 1.13 | S. cerevisiae strains, strain wild type, stronger effect = lower value 1.02

CCCCCC(=O)Cc1cc(O)cc(O)c1C(=O)Oc1cc(CC(=O)CCCCC)c(C(=O)O)c(OC)c1
active: S. cerevisiae deletion strains, locus YAL021C, strain ccr4, stronger effect = lower value 0.892 | S. cerevisiae deletion strains, locus YAL026C, strain drs2, stronger effect = lower value 0.86 | S. cerevisiae deletion strains, locus YBR009C, strain hhf1, stronger effect = lower value 0.881 | S. cerevisiae deletion strains, locus YBR023C, strain chs3, stronger effect = lower value 0.907 | S. cerevisiae deletion strains, locus YBR171W, strain sec66, stronger effect = lower value 0.858 | S. cerevisiae deletion strains, locus YDR137W, strain rgp1, stronger effect = lower value 0.412 | S. cerevisiae deletion strains, locus YDR159W, strain sac3, stronger effect = lower value 0.771 | S. cerevisiae deletion strains, locus YDR335W, strain msn5, stronger effect = lower value 0.894 | S. cerevisiae deletion strains, locus YDR392W, strain spt3, stronger effect = lower value 0.404 | S. cerevisiae deletion strains, locus YER016W, strain bim1, stronger effect = lower value 0.913 | S. cerevisiae deletion strains, locus YER155C, strain BEM2 (second series), stronger effect = lower value 0.639 | S. cerevisiae deletion strains, locus YGL167C, strain pmr1, stronger effect = lower value 0.89 | S. cerevisiae deletion strains, locus YGL173C, strain kem1, stronger effect = lower value 0.851 | S. cerevisiae deletion strains, locus YGL240W, strain doc1, stronger effect = lower value 0.77 | S. cerevisiae deletion strains, locus YGL253W, strain hxk2, stronger effect = lower value 0.855 | S. cerevisiae deletion strains, locus YHR013C, strain ard1, stronger effect = lower value 1.18 [resistant] | S. cerevisiae deletion strains, locus YHR027C, strain rpn1, stronger effect = lower value 0.919 | S. cerevisiae deletion strains, locus YHR142W, strain chs7, stronger effect = lower value 0.818 | S. cerevisiae deletion strains, locus YJL095W, strain BCK1 (second series), stronger effect = lower value 0.694 | S. cerevisiae deletion strains, locus YJL129C, strain trk1, stronger effect = lower value 0.632 | S. cerevisiae deletion strains, locus YJL164C, strain tpk1, stronger effect = lower value 0.899 | S. cerevisiae deletion strains, locus YJL166W, strain qcr8, stronger effect = lower value 0.871 | S. cerevisiae deletion strains, locus YJL187C, strain SWE1, stronger effect = lower value 0.909 | S. cerevisiae deletion strains, locus YKR091W, strain srl3, stronger effect = lower value 0.922 | S. cerevisiae deletion strains, locus YLL041C, strain sdh2, stronger effect = lower value 0.927 | S. cerevisiae deletion strains, locus YLR027C, strain aat2, stronger effect = lower value 0.922 | S. cerevisiae deletion strains, locus YLR221C, strain rsa3, stronger effect = lower value 0.859 | S. cerevisiae deletion strains, locus YLR262C, strain YPT6 (second series), stronger effect = lower value 0.409 | S. cerevisiae deletion strains, locus YLR320W, strain mms22, stronger effect = lower value 0.826 | S. cerevisiae deletion strains, locus YLR342W, strain FKS1, stronger effect = lower value 0.901 | S. cerevisiae deletion strains, locus YML120C, strain ndi1, stronger effect = lower value 0.898 | S. cerevisiae deletion strains, locus YMR058W, strain fet3, stronger effect = lower value 0.883 | S. cerevisiae deletion strains, locus YMR129W, stronger effect = lower value 0.918 | S. cerevisiae deletion strains, locus YMR205C, strain PFK2, stronger effect = lower value 0.783 | S. cerevisiae deletion strains, locus YNL071W, strain lat1, stronger effect = lower value 0.888 | S. cerevisiae deletion strains, locus YOR001W, strain rrp6, stronger effect = lower value 0.882 | S. cerevisiae deletion strains, locus YOR070C, strain gyp1, stronger effect = lower value 0.918 | S. cerevisiae deletion strains, locus YOR265W, strain rbl2, stronger effect = lower value 0.925 | S. cerevisiae deletion strains, locus YOR270C, strain vph1, stronger effect = lower value 0.607 | S. cerevisiae deletion strains, locus YPL051W, strain arl3, stronger effect = lower value 0.853 | S. cerevisiae deletion strains, locus YPL078C, strain atp4, stronger effect = lower value 0.862 | S. cerevisiae deletion strains, locus YPL106C, strain sse1, stronger effect = lower value 0.812 | S. cerevisiae deletion strains, locus YPL240C, strain hsp82, stronger effect = lower value 0.912
inactive: S. cerevisiae deletion strains, locus YAL030W, strain snc1, stronger effect = lower value 0.934 | S. cerevisiae deletion strains, locus YBL061C, strain skt5, stronger effect = lower value 0.925 | S. cerevisiae deletion strains, locus YBR231C, strain swc5, stronger effect = lower value 0.927 | S. cerevisiae deletion strains, locus YBR279W, strain paf1, stronger effect = lower value 0.943 | S. cerevisiae deletion strains, locus YCL011C, strain gbp2, stronger effect = lower value 0.933 | S. cerevisiae deletion strains, locus YCL016C, strain dcc1, stronger effect = lower value 0.943 | S. cerevisiae deletion strains, locus YCL069W, strain vba3, stronger effect = lower value 0.929 | S. cerevisiae deletion strains, locus YCR088W, strain abp1, stronger effect = lower value 0.934 | S. cerevisiae deletion strains, locus YDL005C, strain med2, stronger effect = lower value 0.954 | S. cerevisiae deletion strains, locus YDL040C, strain nat1, stronger effect = lower value 0.939 | S. cerevisiae deletion strains, locus YDR001C, strain nth1, stronger effect = lower value 0.936 | S. cerevisiae deletion strains, locus YDR069C, strain doa4, stronger effect = lower value 0.95 | S. cerevisiae deletion strains, locus YDR195W, strain ref2 0.863 | S. cerevisiae deletion strains, locus YDR297W, strain sur2, stronger effect = lower value 0.927 | S. cerevisiae deletion strains, locus YDR334W, strain swr1, stronger effect = lower value 0.917 | S. cerevisiae deletion strains, locus YEL003W, strain gim4, stronger effect = lower value 0.919 | S. cerevisiae deletion strains, locus YEL037C, strain rad23, stronger effect = lower value 0.941 | S. cerevisiae deletion strains, locus YEL061C, strain CIN8 (second series), stronger effect = lower value 0.946 | S. cerevisiae deletion strains, locus YER015W, strain faa2, stronger effect = lower value 0.947 | S. cerevisiae deletion strains, locus YER111C, strain swi4, stronger effect = lower value 0.941 | S. cerevisiae deletion strains, locus YFR010W, strain ubp6, stronger effect = lower value 0.933 | S. cerevisiae deletion strains, locus YGL227W, strain vid30, stronger effect = lower value 0.937 | [1] 1.01 | S. cerevisiae deletion strains, locus YHR079C, strain IRE1, stronger effect = lower value 0.981 | S. cerevisiae deletion strains, locus YJL092W, strain hpr5, stronger effect = lower value 0.943 | S. cerevisiae deletion strains, locus YJL095W, strain BCK1, stronger effect = lower value 0.99 | S. cerevisiae deletion strains, locus YJL115W, strain asf1, stronger effect = lower value 0.922 | S. cerevisiae deletion strains, locus YJL154C, strain vps35, stronger effect = lower value 0.935 | S. cerevisiae deletion strains, locus YJR066W, strain TOR1, stronger effect = lower value 0.939 | S. cerevisiae deletion strains, locus YKL160W, strain elf1, stronger effect = lower value 0.916 | S. cerevisiae deletion strains, locus YKR026C, strain gcn3, stronger effect = lower value 0.933 | S. cerevisiae deletion strains, locus YLL001W, strain dnm1, stronger effect = lower value 0.941 | S. cerevisiae deletion strains, locus YLL026W, stronger effect = lower value 0.935 | S. cerevisiae deletion strains, locus YLR113W, strain HOG1, stronger effect = lower value 0.983 | S. cerevisiae deletion strains, locus YLR258W, strain gsy2, stronger effect = lower value 0.919 | S. cerevisiae deletion strains, locus YLR357W, strain rsc2, stronger effect = lower value 0.866 | S. cerevisiae deletion strains, locus YLR370C, strain arc18, stronger effect = lower value 0.925 | S. cerevisiae deletion strains, locus YLR384C, strain iki3, stronger effect = lower value 0.945 | S. cerevisiae deletion strains, locus YMR125W, strain sto1, stronger effect = lower value 0.909 | S. cerevisiae deletion strains, locus YMR231W, strain pep5, stronger effect = lower value 0.929 | S. cerevisiae deletion strains, locus YNL183C, strain NPR1, stronger effect = lower value 0.946 | S. cerevisiae deletion strains, locus YNL209W, strain ssb2, stronger effect = lower value 0.948 | S. cerevisiae deletion strains, locus YNL248C, strain rpa49, stronger effect = lower value 0.903 | S. cerevisiae deletion strains, locus YNL322C, strain KRE1 (second series), stronger effect = lower value 0.919 | S. cerevisiae deletion strains, locus YNR049C, strain mso1, stronger effect = lower value 0.95 | S. cerevisiae deletion strains, locus YOR080W, strain dia2, stronger effect = lower value 0.938 | S. cerevisiae deletion strains, locus YOR083W, strain WHI5, stronger effect = lower value 0.898 | S. cerevisiae deletion strains, locus YOR106W, strain vam3, stronger effect = lower value 0.897 | S. cerevisiae deletion strains, locus YOR231W, strain MKK1, stronger effect = lower value 0.994 | S. cerevisiae deletion strains, locus YOR290C, strain snf2, stronger effect = lower value 0.925 | S. cerevisiae deletion strains, locus YPL256C, strain CLN2, stronger effect = lower value 0.989
